The list is not random: actives were taken first. Their share in the collection is about 10%.
GPT2 inh: inhibitors of human GPT2 alanine aminotransferase. Potency, µM (highest dose often 57.7 µM), hits mostly inhibitors. AID 1671188. Q8TD30. hit rate 0.25% among 100,000. Recombinant GPT2, coupled pyruvate oxidase/HRP Amplex Red fluorescence; note: nearly all actives have a fitted effect of over 60% in size
Target sequence (Q8TD30 whole entry, looked up): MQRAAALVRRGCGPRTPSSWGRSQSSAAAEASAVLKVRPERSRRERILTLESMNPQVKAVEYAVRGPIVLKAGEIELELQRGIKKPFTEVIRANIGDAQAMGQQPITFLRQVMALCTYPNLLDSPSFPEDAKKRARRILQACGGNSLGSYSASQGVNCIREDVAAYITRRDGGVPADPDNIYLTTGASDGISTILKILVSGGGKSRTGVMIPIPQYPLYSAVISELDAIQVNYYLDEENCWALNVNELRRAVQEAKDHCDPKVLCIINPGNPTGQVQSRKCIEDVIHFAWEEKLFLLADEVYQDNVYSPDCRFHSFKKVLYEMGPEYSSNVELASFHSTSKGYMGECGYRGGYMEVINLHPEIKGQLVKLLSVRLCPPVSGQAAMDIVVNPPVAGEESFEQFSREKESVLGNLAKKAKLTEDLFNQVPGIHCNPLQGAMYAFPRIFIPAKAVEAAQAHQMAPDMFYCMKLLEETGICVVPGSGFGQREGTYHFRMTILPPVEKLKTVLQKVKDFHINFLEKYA
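Recombinant GPT2 (10ng/uL) with 250uM a-KG and 2mM L-alanine, 30 min at room temperature, in HEPES pH 7.5 buffer. Pyruvate detected by pyruvate oxidase/HRP/Amplex Red fluorescence after 30 min in the dark; AOA (50uM) as positive control.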
NIH3T3 tox: NIH 3T3 cell cytotoxicity; NIH 3T3 viability, CellTiter-Glo ATP luminescence, 48-72 h; Potency, µM (titrated, usually from 96.7 µM), hits mostly inhibitors; hit rate 4.3% among 94,000; AID 1345082; note: nearly all actives have a fitted effect of over 55% in size
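Cells were seeded at 400 per well, treated with pin-transferred compound, and kept 48 or 72 hr at 37 °C before CellTiter-Glo addition and luminescence imaging of cellular ATP.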
HEK cytotox: kills HEK 293 cells; HEK 293 viability, ATP luminescence (CellTiter-Glo), 48-72 h; Potency, µM (doses to about 115 µM), hits mostly inhibitors; hit rate 6.6% among 94,000; note: nearly all actives have a fitted effect of over 60% in size
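qHTS cytotoxicity; HEK 293, 250 cells/well; compound pinned; 48 or 72 hr, 37 degree Celsius, 5% CO2, 95% humidity; CellTiter-Glo, 10 min RT; luminescence (ATP).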
hNpr1 antagonist: blocks ANP-stimulated signaling of human Npr1 receptor | Potency, µM (doses to about 46.3 µM), hits mostly inhibitors | HEK293 hNpr1 GloSensor cGMP, ANP-stimulated luminescence | hit rate 1.6% among 76,000 | AID 1347048 | P16066; calls by dose curve; note: nearly all actives have a fitted effect of over 60% in size
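Compound pre-incubated 30 min at room temperature on GloSensor-loaded HEK293 cells stably carrying hNpr1 and the pGS-40F cGMP biosensor. Stimulation uses hNppA at 0.1 nM final; luminescence is taken at baseline and 20 min post-agonist.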
Luciferase inh: Photinus pyralis luciferase inhibition; P08659; purified P. pyralis luciferase, luminescence, biochemical; Potency, µM (top dose mostly 115 µM), usual class: inhibitors; hit rate 2.5% among 76,000; note: nearly all actives have a fitted effect of over 65% in size
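Cell-free enzyme assay, 10nM P. pyralis luciferase, luciferin and ATP each at 10uM. Inhibition profiled over a 6-point titration, read as luminescence.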
A number is an active result; ! = a repeat was not active. Unless noted, calls come from the whole dose curve; as a rule, active = well fitted curve in the direction sought with a large enough effect; inconclusive = small, poorly fitted or top-dose-only effect, or another doubt; inactive = no such curve, though single readings can be large; an effect the other way counts as inactive or inconclusive.

What do the screens show for `CNC(=O)N1CCCC1c1nc(C2CN(C(=O)c3cnccn3)C2)no1` (stereo unspecified)?
GPT2 inh: inactive; NIH3T3 tox: inactive; HEK cytotox: inactive; hNpr1 antagonist: inactive; Luciferase inh: inactive

Results for COc1ccc(C(=O)N2CCC3(CC2)NC(=O)N(c2cccc(F)c2)N3)cc1OC ?
GPT2 inh: inactive; NIH3T3 tox: inconclusive; HEK cytotox: inconclusive; hNpr1 antagonist: inactive; Luciferase inh: inactive

What do the screens show for `O=C(Nc1nc2c(s1)CCC2)C1CC(=O)N(c2n[nH]c3cccc(F)c23)C1` (stereo unspecified)?
GPT2 inh: inactive; NIH3T3 tox: inconclusive; HEK cytotox: 45µM; hNpr1 antagonist: inactive; Luciferase inh: inactive

What do the screens show for `COCc1nc(-c2ccc(OC3CCN(C(=O)Cc4c[nH]c5ccccc45)C3)cc2)no1` (stereo unspecified)?
GPT2 inh: inactive; NIH3T3 tox: inconclusive; HEK cytotox: 35µM; hNpr1 antagonist: inconclusive; Luciferase inh: inactive

Results for CC1(C)[C@H](Cc2cc(CN3CCOCC3)on2)C[C@@H]1N(Cc1ccco1)Cc1ccco1 ?
GPT2 inh: inactive; NIH3T3 tox: inconclusive; HEK cytotox: inconclusive; hNpr1 antagonist: inactive; Luciferase inh: inactive

What do the screens show for `COc1ccc([C@H]2OC[C@H]3O[C@@H](O[C@H]4[C@@H]2NC[C@@H]4O)[C@H](O)[C@H]3O)cc1`?
GPT2 inh: inactive

Results for CN(C)C(=O)N1CCCN(c2ccc3nnc(C4CC4)n3n2)CC1 ?
NIH3T3 tox: inactive; HEK cytotox: inactive

How did COc1cccc(N2C(=O)NC(=NC3CCCC3)C23CCN(CC2CCCCC2)C3)c1 (stereo unspecified) do in these assays?
GPT2 inh: inactive; NIH3T3 tox: 31.6µM; HEK cytotox: inconclusive

What do the screens show for `CCc1nc2c(c(-c3ccc(OC)cc3)n1)CN(C(=O)c1ccccc1F)CC2`?
GPT2 inh: inactive; NIH3T3 tox: inconclusive; HEK cytotox: inconclusive

Results for CN(C)c1nccnc1OC1CCN(C(=O)c2ccn[nH]2)C1 (stereo unspecified) ?
GPT2 inh: inactive; NIH3T3 tox: inactive; HEK cytotox: inactive; hNpr1 antagonist: inactive; Luciferase inh: 25.1µM

How did COc1ccc(NC(=O)N2C[C@@H]3C[C@H](C2)c2ccc(NS(=O)(=O)c4ccc(OC)cc4)c(=O)n2C3)cc1 do in these assays?
GPT2 inh: inactive; NIH3T3 tox: inactive; HEK cytotox: inactive; hNpr1 antagonist: inactive; Luciferase inh: inactive

How did COc1ccc(CCNC(=O)c2ccc3nnc(-c4ccc(F)cc4)n3c2)cc1 do in these assays?
GPT2 inh: inactive; NIH3T3 tox: inactive; HEK cytotox: inactive

What do the screens show for `COc1ccccc1Nc1ccnc(N2CCC(NC(=O)C3CC3)CC2)n1`?
GPT2 inh: inactive; NIH3T3 tox: inactive; HEK cytotox: inactive

What do the screens show for `CCCCNC(=O)CC(c1ccc(OC)cc1OC)c1c[nH]c2c(CC)cccc12` (stereo unspecified)?
GPT2 inh: inactive; NIH3T3 tox: inconclusive; HEK cytotox: inconclusive; hNpr1 antagonist: inactive; Luciferase inh: inactive

How did COc1cccc(NC(=O)c2cc(-c3ccc(C(F)(F)F)cc3)nc3c2cnn3C)c1 do in these assays?
NIH3T3 tox: inconclusive; HEK cytotox: 40µM

What do the screens show for `O=c1[nH]c(C2CCCN(Cc3ccccc3)C2)nc2ccc(F)cc12` (stereo unspecified)?
GPT2 inh: inactive; NIH3T3 tox: 28µM!; HEK cytotox: 50µM!; hNpr1 antagonist: inactive; Luciferase inh: inactive

What do the screens show for `COc1ccccc1-c1ccc(CN2CCCC(c3nc4ccc(F)cc4c(=O)[nH]3)C2)cc1` (stereo unspecified)?
GPT2 inh: inactive; NIH3T3 tox: 40µM!; HEK cytotox: 35µM!; hNpr1 antagonist: inconclusive; Luciferase inh: inactive

How did Cn1c2c(c3ccccc31)CN(C(=O)NC1CCCCC1)CC2 do in these assays?
GPT2 inh: inactive; NIH3T3 tox: 31.6µM; HEK cytotox: 44.7µM; hNpr1 antagonist: inactive; Luciferase inh: inactive

Results for CNC(=O)c1cc(C)nc2onc(C3CCN(C(=O)c4ccc(F)cc4)C3)c12 (stereo unspecified) ?
NIH3T3 tox: inactive; HEK cytotox: inactive

Results for CNC(=O)CCn1ncc2cc(OCc3ccccc3-c3ccc(F)c(Cl)c3)ccc21 ?
GPT2 inh: inactive; NIH3T3 tox: 79µM; HEK cytotox: 100µM; hNpr1 antagonist: inconclusive; Luciferase inh: inconclusive

What do the screens show for `COc1ccccc1CNC[C@H]1O[C@H](Cc2cc(-c3ccccc3)on2)CC[C@@H]1O`?
GPT2 inh: inactive; NIH3T3 tox: 89µM; HEK cytotox: inconclusive; hNpr1 antagonist: inactive; Luciferase inh: inactive

How did Cn1ncc2c(C(=O)NCC3CC3)cc(-c3cccc(F)c3)nc21 do in these assays?
NIH3T3 tox: inconclusive; HEK cytotox: inactive

Results for Cc1cccc(-n2nc(C)c(CCC(=O)NC3CC3)c2Oc2ccc(F)cc2F)c1 ?
GPT2 inh: inactive; NIH3T3 tox: inconclusive; HEK cytotox: inconclusive; hNpr1 antagonist: inactive; Luciferase inh: inactive

How did Cc1ccc(NC(=O)c2cc(-c3ccc[nH]3)n[nH]2)cc1 do in these assays?
GPT2 inh: inactive; NIH3T3 tox: inactive; HEK cytotox: inactive; hNpr1 antagonist: inactive; Luciferase inh: 3.98µM

What do the screens show for `O=C(NC1CCCN(c2ccnc3ccnn23)C1)c1ccc2c(c1)OCO2` (stereo unspecified)?
GPT2 inh: inactive; NIH3T3 tox: inconclusive; HEK cytotox: 35.5µM

What do the screens show for `COc1ccccc1Cn1c(=O)c(C(=O)NCc2cccs2)nc2cccnc21`?
GPT2 inh: inactive; NIH3T3 tox: inconclusive; HEK cytotox: inconclusive

What do the screens show for `c1ccc(Nc2cc3c(cn2)CN(Cc2cccs2)CCN3)cc1`?
GPT2 inh: inconclusive; NIH3T3 tox: 50µM; HEK cytotox: 50µM; hNpr1 antagonist: inactive; Luciferase inh: inconclusive

Results for Cc1noc(-c2ccc(OC3CN(C(=O)CC4CCCC4)C3)cc2)n1 ?
GPT2 inh: inactive; NIH3T3 tox: inconclusive; HEK cytotox: 31.6µM; hNpr1 antagonist: inconclusive; Luciferase inh: inactive

What do the screens show for `COc1ccc(C(=O)N2CCC3(C2)C(=NC2CCCC2)NC(=O)N3c2cccc(OC)c2)cc1` (stereo unspecified)?
GPT2 inh: inactive; NIH3T3 tox: inconclusive; HEK cytotox: inactive

What do the screens show for `N#Cc1ccccc1-c1cc2c(ccn2Cc2ccncc2)c(N2CCOCC2)n1`?
GPT2 inh: inactive; NIH3T3 tox: inconclusive; HEK cytotox: inconclusive; hNpr1 antagonist: inactive; Luciferase inh: inactive

Compound activity: PubChem BioAssay, National Center for Advancing Translational Sciences (NCATS)
